This is part of a sample that, as a whole, favours compounds with a hit. Of some 79,000 tested, about 15% had one in any assay. Rule as the data show it: active = growth inhibition above about 70%; inactive = the rest.
Columns and labels:
[1] = NCI Yeast Anticancer Drug Screen. Data for the rad50 strain (AID 155);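 also: 0% = growth of vehicle-only cultures of the same strain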; conditions: S. cerevisiae rad50 strain growth inhibition; at 50.0 µM; stronger effect = higher value
Procedure, shortened: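 Growth of the mutant yeast was measured after compound exposure and referenced to vehicle-treated cultures.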

[2] = NCI Yeast Anticancer Drug Screen. Data for the mec2-1 strain (AID 157); conditions: S. cerevisiae mec2-1 strain, at 50.0 µM, stronger effect = higher value
Procedure, shortened: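 mec2-1 yeast strain, carrying an alteration in DNA damage repair or cell cycle control, was exposed to compounds; growth inhibition was measured relative to vehicle-treated controls.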

[3] = NCI Yeast Anticancer Drug Screen. Data for the sgs1 mgt1 strain (AID 161);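 also: 0% = growth of cultures given vehicle only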; conditions: S. cerevisiae sgs1 mgt1 strain, at 50.0 µM, stronger effect = higher value
Procedure, shortened: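 Percent growth inhibition was derived by comparing compound-exposed mutant yeast with vehicle-exposed cultures. The strain carries alterations in DNA damage repair.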

[4] = NCI Yeast Anticancer Drug Screen. Data for the cln2 rad14 strain (AID 165);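 also: 0% = growth equal to vehicle treated cultures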; conditions: S. cerevisiae cln2 rad14 strain, at 50.0 µM, stronger effect = higher value
Procedure, shortened: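 Yeast carrying cln2 and rad14 alterations (cell cycle control and DNA damage repair) were exposed to compounds. Growth inhibition was measured against vehicle-treated controls.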

[5] = NCI Yeast Anticancer Drug Screen. Data for the bub3 strain (AID 167); conditions: S. cerevisiae bub3 mutant strain, at 50.0 µM, stronger effect = higher value
Procedure, shortened: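 Whole-cell yeast assay. The mutant strain was incubated with compounds, and growth inhibition was determined by comparison with vehicle-treated cells.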

[6] = NCI Yeast Anticancer Drug Screen. Data for the mlh1 rad18 strain (AID 175); conditions: S. cerevisiae mlh1 rad18 strain growth inhibition; at 50.0 µM; stronger effect = higher value
Procedure, shortened: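 Growth inhibition of the yeast strain was measured after compound exposure and expressed relative to vehicle-treated controls. The strain carries defined defects in DNA damage repair.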

Measured: growth inhibition

COc1ccc(NS(=O)(=O)c2ccc(NC(=O)NCCCl)cc2)nn1
inactive: [1] 13% | [2] -0.2% | [3] -9.85% | [4] 8.95% | [5] 2.55% | [6] 5.85%

COC(=O)c1cc(NC(=O)Nc2ccc(Cl)cc2[N+](=O)[O-])cc(C(=O)OC)c1
inactive: [1] -21.4% | [2] -13.3% | [3] -14.1% | [4] -68.2% | [5] -2.35% | [6] -11.1%

CCOC(=O)c1[nH]n(-c2ccccc2)c(=O)c1/C=N/C(=S)NCCc1ccc(OC)c(OC)c1
inactive: [1] 2.05% | [2] -0.6% | [3] 5.4% | [4] -10.8% | [5] -21% | [6] 13.2%

Cc1cc(Cl)ccc1C1OC(=O)c2c1ccc1ccccc21 (stereo unspecified)
inactive: [1] 16.9% | [2] 6.8% | [3] -6.25% | [4] 15.6% | [5] 7.5% | [6] 13.8%

CC(C)(O)/C(=N/O)c1ccc(-c2ccccc2)cc1
inactive: [1] -4.05% | [2] -18.3% | [3] 0.35% | [4] -16.1% | [5] 9.35% | [6] 10.8%

O=C(C[n+]1cccc(Cl)c1)c1cccc([N+](=O)[O-])c1
inactive: [1] -25.7% | [2] -7.2% | [3] -9.25% | [4] -3.8% | [5] 4.55% | [6] -5%

COC(=O)C1=C(C(=O)OC)N(C(C)C)[C@H]2C(C(=O)OC)=C(C(=O)OC)N(C(C)C)[C@@H]12
inactive: [1] 0.2% | [2] -9.75% | [3] -19.4% | [4] 5.75% | [5] -34.8% | [6] 13.3%

CCOC(=O)C(=O)c1c(C)[nH]c(C)c1C(=O)OCC
inactive: [1] -2.15% | [2] -4.8% | [3] 17.1% | [4] -23.1% | [5] 7.3% | [6] -9.1%

Cc1ccc(S(=O)(=O)N/N=C/C(C)C)cc1
inactive: [1] 14.2% | [2] -15.6% | [3] 4.75% | [4] 17.8% | [5] -14.8% | [6] 24.2%

Cc1cc(=O)c(C#N)c(C)o1
inactive: [1] 6.65% | [2] 10.2% | [3] 19.4% | [4] -2.7% | [5] -1.95% | [6] 10%

COC(=O)C1CCC(/C(C#N)=C2/CCC(C(=O)OC)[N-]2)=N1.COC(=O)C1CCC(/C(C#N)=C2/CCC(C(=O)OC)[N-]2)=N1.[Cu+2] (stereo unspecified)
inactive: [1] -13.8% | [2] -24.2% | [3] 3.5% | [4] -43.3% | [5] -24.5% | [6] 11.2%

CCSc1nnc2c(-c3ccccc3)n[nH]c2n1
inactive: [1] -0.75% | [2] -0.05% | [3] -21.8% | [4] -25.9% | [5] -27.6% | [6] -12.1%

CCCc1cc2c(cc1CSc1ccccc1C(=O)O)OCO2
inactive: [1] -13.6% | [2] -8.75% | [3] -1.9% | [4] -84.7% | [5] -7.6% | [6] -12.4%

N#Cc1c(C(F)(F)F)cc(-c2cccs2)nc1SC(C(=O)Nc1c(F)cccc1F)c1ccccc1 (stereo unspecified)
inactive: [1] 15.8% | [2] -19.6% | [3] 23% | [4] 20.2% | [5] 15% | [6] 25.9%

CC(/C=N/N(C)C1=NCCCCN1)=N/N(C)C1=NCCCCN1
inactive: [1] 23.9% | [2] 12.7% | [3] 18.5% | [4] -21.6% | [5] -2.5% | [6] 29.4%

COC(=O)CN(C(=O)c1ccc(OC(C)=O)cc1)c1ccccc1
inactive: [1] 4.25% | [2] 23.3% | [3] -6.7% | [4] 9.1% | [5] 3.45% | [6] -28.1%

CC(C)CCc1ccccc1O
inactive: [1] -14.7% | [2] -21.1% | [3] -28.6% | [4] -19.9% | [5] 0.1% | [6] -14.5%

C=CNC(=O)NC(=O)CSc1nnc(-c2ccccc2NC(=O)C(F)(F)F)c(=O)[nH]1
inactive: [1] 5.7% | [2] -4.95% | [3] -4% | [4] 14.9% | [5] 30.9% | [6] 5.4%

Oc1ccc(Br)cc1C1Nc2ccccc2S1 (stereo unspecified)
inactive: [1] 0.65% | [2] 6.15% | [3] 0.4% | [4] -28.3% | [5] 5.15% | [6] -1.85%

O=C1Cc2nc(CO)c(CO)c(CO)c2CO1
inactive: [1] -43% | [2] -34.6% | [3] -72.7% | [4] -2.85% | [5] -37% | [6] -47%

COC(=O)C(=O)C(C(=O)C(N)=O)c1nc2ccc(C(=O)c3ccccc3)cc2[nH]c1=O (stereo unspecified)
inactive: [1] 0.35% | [2] 5.45% | [3] -17.2% | [4] -9.25% | [5] -19.1% | [6] 9.85%
